Screens (PubChem)
Sampled rows, rich in hits. Any-hit rate of the full collection: about 6.7%.
Pf Dd2 growth: inhibitors of Plasmodium falciparum Dd2 growth. 2.3% of 94,000 active. activity change, % at 10 µM. P. falciparum Dd2 growth, SYBR Green, 72 h; hits give low values; in the data active means activity change below about -80%; inconclusive means no clear call, values can overlap the other calls
C diff growth: blocks growth of Clostridium difficile; AID 1259249; growth activity, negative = inhibition, % at 16 µg/mL (by protocol); Clostridium difficile clinical isolate growth, OD600, 24 h; hits give low values; 0.25% of 86,000 active;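 active means mean growth activity at or below -80% and every replicate also at or below -80%; inconclusive means mean at or below -80% but some replicate above -80%; inactive means mean growth activity above -80%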
T cruzi growth-1: blocks T. cruzi growth in NIH3T3 culture; AID 624255; 5.9% of 77,000 active; inhibition, % at 8.34 µM; T. cruzi beta-gal in NIH3T3, GalScreen luminescence, 90 h;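 active means mean inhibition above about 93%, with at least 55% of replicates each passing it, limit read from the data, passing the limit was not always enough; inconclusive means only one of those two conditions holds; inactive means neither condition holds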
T cruzi growth-2: inhibitors of T. cruzi proliferation. shares compounds with T cruzi growth-1. T. cruzi beta-gal in NIH3T3, GalScreen luminescence, 90 h. 72% of 5,600 active. inhibition, % at 8.35 µM;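 active means mean replicate inhibition above about 95% and at least 55% of replicates individually reaching it, limit read from the data; inconclusive means only one of the two criteria is met; inactive means neither criterion is met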
T cruzi growth-3: blocks T. cruzi growth in NIH3T3 host cells; inhibition, % at 2.09 µM; T. cruzi beta-gal in NIH3T3, GalScreen luminescence, 90 h; AID 651740; shares compounds with T cruzi growth-1; 21% of 5,600 active;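 active means mean inhibition above about 95%, with at least 55% of replicates also reaching it, limit read from the data; inconclusive means meets just one of the two conditions; inactive means meets neither condition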
3T3 cytotox: cytotoxicity in mouse NIH/3T3 fibroblasts. shares compounds with T cruzi growth-1. NIH/3T3 viability, CellTiter-Glo ATP luminescence, 90 h. cytotoxicity (signal decrease), % at 8.35 µM. 14% of 5,600 active;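 active means mean signal decrease across replicates above about 35% based on untreated-well scatter, with enough replicates individually passing, limit read from the data; inconclusive means no rule stated though some were filed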
3T3 cytotox 2: kills mouse NIH/3T3 fibroblasts; shares compounds with T cruzi growth-1; NIH/3T3 viability, CellTiter-Glo ATP luminescence, 90 h; inhibition, % at 24.9 µM; 56% of 5,600 active; AID 651744;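 active means mean loss of cell viability signal at or above a set limit, and enough replicates individually reaching it; inconclusive means meets only the mean limit or only the replicate share; inactive means meets neither condition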
Numbers stand for hits.

What do the screens show for `OC[C@@H]1[C@@H](c2ccc(C#Cc3cccnc3)cc2)[C@@H]2CN(Cc3ccccc3F)CCCCN12`?
Pf Dd2 growth: inactive; C diff growth: inactive; T cruzi growth-1: 112; T cruzi growth-2: 103; T cruzi growth-3: 98; 3T3 cytotox: 36; 3T3 cytotox 2: 104

What do the screens show for `CC(C)c1cn(CC[C@H]2CC[C@H](NC(=O)C3CCOCC3)[C@@H](CO)O2)nn1`?
Pf Dd2 growth: inactive; C diff growth: inactive

What do the screens show for `COc1ccc(NC(=O)Nc2ccc3c(c2)C(=O)N([C@H](C)CO)C[C@H](C)[C@H](CN(C)CC2CCCCC2)OCCCC[C@H](C)O3)cc1`?
Pf Dd2 growth: inconclusive; C diff growth: inactive; T cruzi growth-1: inactive

How did O=C(C[C@@H]1CC[C@H]2[C@@H](COC[C@@H](O)CN2S(=O)(=O)c2cccc(Cl)c2)O1)NCCCN1CCOCC1 do in these assays?
Pf Dd2 growth: inactive; C diff growth: inactive

What do the screens show for `C[C@@H]1CN([C@H](C)CO)C(=O)Cc2cc(NC(=O)Nc3ccc(C(F)(F)F)cc3)ccc2O[C@@H]1CN(C)C(=O)Nc1ccc(F)cc1`?
Pf Dd2 growth: inactive; C diff growth: inactive; T cruzi growth-1: inactive

Results for O=S(=O)(Cc1ccccc1)N1CCCCN2[C@H](CO)[C@H](c3ccc(-c4ccc(F)cc4)cc3)[C@H]2C1 ?
Pf Dd2 growth: inactive; C diff growth: inactive; T cruzi growth-1: inconclusive; T cruzi growth-2: inactive; T cruzi growth-3: 102; 3T3 cytotox: 64; 3T3 cytotox 2: 104

How did Cc1cccc(NC(=O)Nc2ccc3c(c2)C(=O)N(C)[C@H]2CC[C@H](CC(=O)NCc4ccccc4Cl)O[C@@H]2CO3)c1 do in these assays?
Pf Dd2 growth: inactive; T cruzi growth-1: inactive

What do the screens show for `COc1ccc2c3c([nH]c2c1)[C@@H](CO)N(C(=O)CN1CCOCC1)CC31CN(C(=O)NC(C)C)C1`?
Pf Dd2 growth: inactive; C diff growth: inactive

What do the screens show for `O=C(Nc1ccc(F)cc1)N1CCCCN2[C@H](CO)[C@@H](c3ccc(C#CC4CC4)cc3)[C@H]2C1`?
Pf Dd2 growth: inactive; C diff growth: inactive; T cruzi growth-1: 112.9; T cruzi growth-2: 111.4; T cruzi growth-3: inactive; 3T3 cytotox: inactive; 3T3 cytotox 2: 104.6

What do the screens show for `OC[C@H]1[C@@H](c2ccccc2)[C@H](CNCC2CCC2)N1CC1CC1`?
Pf Dd2 growth: inactive; C diff growth: inactive; T cruzi growth-1: inactive

What do the screens show for `C[C@H](CO)N1C[C@H](C)[C@@H](CN(C)S(=O)(=O)c2ccccc2)OCCCC[C@H](C)Oc2ccc(NC(=O)Cc3ccccc3)cc2C1=O`?
Pf Dd2 growth: inactive

What do the screens show for `O=C(C[C@@H]1C[C@@H]2c3cc(NC(=O)Nc4ccc(C(F)(F)F)cc4)ccc3O[C@@H]2[C@H](CO)O1)NCCc1ccccc1`?
Pf Dd2 growth: inactive; C diff growth: inactive; T cruzi growth-1: inactive

How did CCCNC(=O)N1CCC2(CC1)CN(C(=O)NC(C)C)[C@@H](CO)c1c2c2ccc(OC)cc2n1C do in these assays?
Pf Dd2 growth: inactive; C diff growth: inactive

How did CC(=O)N1[C@H](CO)[C@@H]2c3ccccc3N(C(=O)c3ccccc3)C[C@@H]21 do in these assays?
Pf Dd2 growth: inactive; C diff growth: inactive; T cruzi growth-1: inactive

What do the screens show for `Cc1noc(C)c1S(=O)(=O)Nc1ccc2c(c1)C(=O)N([C@@H](C)CO)C[C@@H](C)[C@@H](CN(C)C(=O)CCC(F)(F)F)OCCCC[C@H](C)O2`?
Pf Dd2 growth: inactive; C diff growth: inactive; T cruzi growth-1: inactive

How did C[C@H](O)C#Cc1ccc2c(c1)O[C@H](CN(C)CC1CC1)[C@H](C)CN([C@@H](C)CO)S2(=O)=O do in these assays?
Pf Dd2 growth: inactive; C diff growth: inactive; T cruzi growth-1: inactive

How did CO[C@H]1CN(C)C(=O)c2ccc(NC(=O)c3nc4ccccc4s3)cc2OC[C@@H](C)N(Cc2cccnc2)C[C@@H]1C do in these assays?
Pf Dd2 growth: inactive; C diff growth: inactive; T cruzi growth-1: inactive

How did CCNC(=O)[C@H]1[C@H](CO)[C@H]2Cn3c(cccc3=O)[C@H]2N1CC1CCCCC1 do in these assays?
T cruzi growth-1: active; T cruzi growth-2: inactive; T cruzi growth-3: inactive; 3T3 cytotox: inactive; 3T3 cytotox 2: inactive

What do the screens show for `COc1ccccc1C(=O)Nc1ccc2c(c1)OC[C@H](C)N(C)C[C@H](C)[C@@H](OC)CN(C)C2=O`?
Pf Dd2 growth: inactive; T cruzi growth-1: inactive

What do the screens show for `COc1ccc2c3c(n(C)c2c1)[C@@H](CO)N(C(=O)CN(C)C)CC31CN(Cc2cccnc2)C1`?
Pf Dd2 growth: inactive

How did COc1ccc(NC(=O)Nc2ccc3c(c2)C(=O)N([C@@H](C)CO)C[C@H](C)[C@H](CN(C)C(=O)Nc2ccc4c(c2)OCO4)OCCCC[C@H](C)O3)cc1 do in these assays?
Pf Dd2 growth: inactive; C diff growth: inactive; T cruzi growth-1: inconclusive; T cruzi growth-2: 108; T cruzi growth-3: inactive; 3T3 cytotox: inactive; 3T3 cytotox 2: inactive

How did CCCNC(=O)[C@H]1[C@H](CO)[C@H]2Cn3c(ccc(C4=CCCC4)c3=O)[C@@H]1N2Cc1ccncc1 do in these assays?
Pf Dd2 growth: inactive; C diff growth: inactive; T cruzi growth-1: 99; T cruzi growth-2: inactive; T cruzi growth-3: inactive; 3T3 cytotox: inactive; 3T3 cytotox 2: inactive

Results for C[C@@H]1CCCCO[C@H](CN(C)C(=O)C2CCCCC2)[C@H](C)CN([C@@H](C)CO)C(=O)c2cc(N(C)C)ccc2O1 ?
Pf Dd2 growth: inactive; C diff growth: inactive; T cruzi growth-1: 110; T cruzi growth-2: inactive; T cruzi growth-3: inactive; 3T3 cytotox: inactive; 3T3 cytotox 2: inactive

How did O=C(Nc1ccccc1F)N1CCCCN2[C@@H](CO)[C@@H](c3ccc(C#Cc4cccnc4)cc3)[C@@H]2C1 do in these assays?
Pf Dd2 growth: inactive; C diff growth: inactive; T cruzi growth-1: 107; T cruzi growth-2: 97; T cruzi growth-3: inactive; 3T3 cytotox: inactive; 3T3 cytotox 2: 60

Results for COc1ccc(S(=O)(=O)N(C)C[C@@H]2OCCCC[C@@H](C)Oc3ccc(NS(=O)(=O)c4ccc(F)cc4)cc3C(=O)N([C@@H](C)CO)C[C@H]2C)cc1 ?
Pf Dd2 growth: inactive; C diff growth: inactive; T cruzi growth-1: 101; T cruzi growth-2: 103; T cruzi growth-3: inactive; 3T3 cytotox: inactive; 3T3 cytotox 2: inactive

What do the screens show for `CC(C)NC(=O)Nc1ccc2c(c1)C(=O)N([C@@H](C)CO)C[C@H](C)[C@@H](CN(C)Cc1ccc(C(F)(F)F)cc1)OCCCC[C@@H](C)O2`?
C diff growth: inactive

Results for C[C@@H]1CN([C@@H](C)CO)C(=O)c2cc(NC(=O)Nc3cccc4ccccc34)ccc2O[C@@H](C)CCCCO[C@H]1CN(C)C(=O)C1CCCCC1 ?
Pf Dd2 growth: inactive; C diff growth: inactive; T cruzi growth-1: inactive
